# Data as given in article PMC5540273 (PLoS ONE, 2017).
# Key:
# Settings in all cases: concentration: 1 μM, replicates: in singlicate; n = 1
# CAMK1 = test system: CAMK1
# CAMK2A = test system: CAMK2A
# CAMK2B = test system: CAMK2B
# CAMK2D = test system: CAMK2D
# CAMK2G = test system: CAMK2G
# CAMK4 = test system: CAMK4
# CAMKK1 = test system: CAMKK1
# CAMKK2 = test system: CAMKK2
# CASK = test system: CASK
# CDC2L1 = test system: T1, CDC2L1
# T1 construct: gene CDK11B
# CDC2L2 = test system: CDC2L2
# CDC2L5 = test system: T2, CDC2L5
# T2 construct: gene CDK13
# CDK11 = test system: T3, CDK11
# T3 construct: gene CDK19
# CDK2 = test system: CDK2
# CDK3 = test system: CDK3
# CDK4-cyclinD1 = test system: CDK4-cyclinD1
# CDK4-cyclinD3 = test system: CDK4-cyclinD3
# CDK4 = test system: CDK4
# CDK5 = test system: CDK5
# CDK7 = test system: CDK7
# 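Further: KINOMEscan kinase panel screen.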
SMILES,%Inh (CAMK1) [%],%Inh (CAMK2A) [%],%Inh (CAMK2B) [%],%Inh (CAMK2D) [%],%Inh (CAMK2G) [%],%Inh (CAMK4) [%],%Inh (CAMKK1) [%],%Inh (CAMKK2) [%],%Inh (CASK) [%],%Inh (CDC2L1) [%],%Inh (CDC2L2) [%],%Inh (CDC2L5) [%],%Inh (CDK11) [%],%Inh (CDK2) [%],%Inh (CDK3) [%],%Inh (CDK4-cyclinD1) [%],%Inh (CDK4-cyclinD3) [%],%Inh (CDK4) [%],%Inh (CDK5) [%],%Inh (CDK7) [%]
COc1cccc(CC(=O)N2CCc3cc(-c4cn(C)c5ncnc(N)c45)ccc32)c1 [GSK2608899],16,0,0,15,27,13,7,9,16,1,8,0,98.4,18,12,0,0,25,6,4
COc1ccc(C2=C(Nc3cccc(O)c3)C(=O)NC2=O)cc1 [SB-390766],23,0,0,11,0,0,0,0,39,0,0,0,93.8,98.3,42,20,9,35,0,0
Cl.Cl.NCC(NC(=O)c1cc(-c2cccnc2)c(-c2ccnc3[nH]ccc23)s1)c1ccccc1 (stereo not shown) [GSK1323434],32,0,0,8,14,0,14,24,30,0,9,0,8,3,26,39,0,79,0,50
Cc1cc(-c2ccnc(Nc3cccc(C#N)c3)n2)cc(C)c1O [GSK1440913],24,13,11,31,39,0,24,30,0,41,51,0,0,68,30,42,22,0,18,61
O=C(Nc1n[nH]c2nc(-c3cccc(O)c3)ccc12)C1CC1 [SB-711805],0,0,0,0,0,0,0,0,0,0,0,46,0,38,49,20,25,15,0,23
O=C(Nc1n[nH]c2nc(-c3ccccc3O)ccc12)C1CC1 [SB-711880],0,0,0,0,0,0,3,0,13,0,0,11,0,37,22,25,17,0,0,7
Nc1cccc(-c2ccc3c(N)n[nH]c3c2)c1 [GSK2193613],29,0,0,11,26,0,2,13,13,7,16,0,8,1,0,13,0,0,0,15
Cc1ccc(NC(=O)c2ccnc(N3CCCCC3)c2)cc1-c1ccc(C(=O)NCC2CC2)cc1 [GW775610],0,0,0,0,0,10,0,0,0,6,0,0,0,36,0,20,0,0,8,0
NCCC(NC(=O)c1cc(Br)c(-c2ccnc3[nH]ccc23)s1)c1ccccc1.O=C(O)C(F)(F)F.O=C(O)C(F)(F)F (stereo not shown) [GSK1307810],43,34,0,29,26,0,5,9,27,0,6,0,58,0,6,38,0,27,0,47
O=C(O)C(F)(F)F.O=c1[nH]ccc2nc(N[C@@H]3CCNC3)nc(Nc3ccc4c(c3)S(=O)(=O)CC4)c12 [GSK2181306],82,59,23,55,52,98.5,92.1,40,15,0,0,0,0,62,53,90.6,69,50,76,85
c1ccc(Oc2ccc(Nc3ccnc4cc(-c5ccc(CN6CCCCC6)o5)ccc34)cc2)nc1 [GW567143],28,0,0,0,0,0,0,0,49,0,9,0,0,0,7,0,0,18,0,45
O=C(Nc1c(F)cccc1F)c1cc(C(=O)c2ccccc2F)c[nH]1 [GSK1326180],17,2,0,1,8,5,0,0,3,0,0,0,6,0,16,33,0,14,0,0
CC(C)(C)c1ccc(C(=O)Nc2cn3cc(-n4ccnc4)ccc3n2)cc1,32,18,0,0,12,0,6,7,8,3,1,7,1,12,0,0,0,0,8,4
Cl.N#CCc1ccc(Nc2nccc(Nc3ccc(Oc4ccccc4)cc3)n2)cc1 [GW639905],10,0,0,0,0,0,0,0,8,0,1,0,0,0,4,0,3,0,0,0
CCOc1nccc(-c2c(-c3ccc(F)cc3)ncn2C2CCNCC2)n1 [SB-249175],0,0,0,0,0,11,1,15,0,3,13,34,12,5,0,33,10,26,12,24
CN(c1ccc2c(c1)nc(NCc1ccccc1)n2C)c1ccnc(Nc2ccc(CS(C)(=O)=O)cc2)n1.Cl [GW811603],0,0,0,0,0,0,14,0,0,94.2,80,49,24,0,0,35,0,34,0,20
Nc1ncnc2scc(-c3ccc(NC(=O)Cc4cc(F)ccc4F)cc3)c12.O=C(O)C(F)(F)F [SB-731254-M],16,0,0,10,5,0,17,12,21,11,36,0,99,0,0,0,11,0,2,0
